Measurements reported in PubChem BioAssay (NCATS).
Records with an inconclusive call do not appear. Unmarked numbers belong to inactive results. Calls of active or inactive are those of the source. The call rests on the fitted dose curve; in most records, active means well fitted inhibition curve with a large enough effect; inconclusive means small, poorly fitted or top-dose-only effect; inactive means no such curve, though single readings can be large or run the other way.

Assay: qHTS for Inhibitors of ATXN expression: Validation (AID 588378); further: nearly all actives have a fitted effect of over 75% in size
Details: cell-based ATXN2 expression reporter assay, luminescence; series mostly up to 57.1 µM; activity change, negative = inhibition: at the top concentration
Description: Spinocerebellar ataxia type 2 (SCA2) is a multisystem neurodegenerative disease caused by a dominantly-acting mutation leading to expansion of a polyQ domain in the ataxin-2 protein (ATXN2). SCA2 patients develop progressive ataxia and later lose function in other neuronal systems. Prominent parkinsonian signs develop in some patients. Similar to many neurodegenerative disorders, no symptomatic or disease-modifying treatments are known.
The primary objective of project is to identify compounds inhibiting ATXN2 expression and to test them for efficacy in SCA2 mouse models. To this end, in a collaboration between Dr. Daniel Scoles and scientists at NCGC, a cell-based assay adapted to high-throughput screening has been developed to screen the NIH Molecular Libraries Small Molecule Repository (MLSMR).
NIH Chemical Genomics Center [NCGC]
NIH Molecular Libraries Probe Centers Network [MLPCN]
Assay Submitter (PI): Stefan Pulst and Daniel Scoles, University of Utah
4 ul of HEK293-ATXN2-FFLuc cell suspension (TBD cells/microL in phenol-red free DMEM) are dispensed into Greiner white solid bottom 1536-well assay plates, yielding a final well density of TBD cells/well. Plates are incubated for 2 hrs at 37 degrees C in 5% humidified CO2 to allow cell attachment. Compounds are then transferred via Kalypsys pin tool equipped with 1536-pin array (10nl slotted pins, V&P Scientific, San Diego, CA). In addition, duplicate serial dilutions of the control compounds ChemBridge 5553825, a previously identified ATXN2 expression inhibitor, and a known luciferase inhibitor, are pin-transferred. After incubation at 37 degrees C in 5% humidified CO2 for 24 hrs, CellTiter-Fluor reagent (1 ul) (Promega, Madison, WI) is then added and plates are incubated for 30 minutes, before being transferred to a ViewLux high-throughput CCD imager (PerkinElmer), wherein single end-point fluorescence measurements are acquired using the 405 nm excitation/525 nm emission filter set to assess cell viability. Next, Bright-Glo luciferase substrate detection reagent (3 ul) (Promega, Madison, WI) is added to each well and incubated for an additional 5 minutes. Luminescence is then measured on the ViewLux imager equipped with a clear emission filter using a 2 sec exposure.
On the % scale 0 is the no-effect control and ±100 the full control effect; potency means the concentration at half of the fitted maximal effect.

| SMILES | activity change, negative = inhibition [%] | Potency |
| --- | --- | --- |
| CCN(CC)CCOC(=O)c1ccc(N)cc1 | 8.84 | – |
| CC(=O)N[C@@H](CS)C(=O)O | 16.8 | – |
| CC(=O)c1ccc(S(=O)(=O)NC(=O)NC2CCCCC2)cc1 | -3.05 | – |
| CCCCC1C(=O)N(c2ccccc2)N(c2ccccc2)C1=O | 5.09 | – |
| CCN1CCC[C@H]1CNC(=O)c1cc(S(N)(=O)=O)ccc1OC | -2.44 | – |
| NCCS | -4.96 | – |
| O=C(NCCN1CCOCC1)c1ccc(Cl)cc1 | 47.7 | – |
| COc1ccccc1N1CCN(CCCNc2cc(=O)n(C)c(=O)n2C)CC1 | -17.7 | – |
| O=c1cc(-c2ccc(O)cc2)oc2cc(O)cc(O)c12 | 77.2 | – |
| NC(N)=Nc1nc(CSCC/C(N)=N/S(N)(=O)=O)cs1 | 4.14 | – |
| C[N+](C)(C)CCCCCC[N+](C)(C)C | – | inactive |
| CCN(CC)C(=O)c1ccc(O)c(OC)c1 | -5.45 | – |
| Clc1ccc(Cn2c(CN3CCCC3)nc3ccccc32)cc1 | -17 | – |
| CCCCCN(C)CCC(O)(P(=O)(O)O)P(=O)(O)O | -4.73 | – |
| O=C(O)CCc1nc(-c2ccccc2)c(-c2ccccc2)o1 | -9.91 | – |
| O=C1NC(=O)C(c2ccccc2)(c2ccccc2)N1 | – | inactive |
| COc1cccc(-c2cc(=O)c3ccccc3o2)c1N | 48.2 | – |

| SMILES | activity change, negative = inhibition [%] | Potency |
| --- | --- | --- |
| Cc1cccc(C)c1OCC(C)N (stereo not drawn) | -25 | – |
| CCN(CC)CCNC(=O)c1ccc(N)cc1 | -1.34 | – |
| C[N+](C)(C)CC(=O)O | -9.04 | – |
| O=C1NCC2(CCN(CCc3ccccc3)CC2)O1 | 4.26 | – |
| CC(C)OC(=O)C(C)(C)Oc1ccc(C(=O)c2ccc(Cl)cc2)cc1 | -6.83 | – |
| CC/C(=C(\c1ccccc1)c1ccc(OCCN(C)C)cc1)c1ccccc1 | – | 22.4 µM (active) |
| CCn1cc(C(=O)O)c(=O)c2ccc(C)nc21 | -1.96 | – |
| CC(=O)O[C@]1(C(C)=O)CC[C@H]2[C@@H]3C=C(Cl)C4=CC(=O)[C@@H]5C[C@@H]5[C@]4(C)[C@H]3CC[C@@]21C | -9.55 | – |
| CC1=C(/C=C/C(C)=C/C=C/C(C)=C/C(=O)Nc2ccc(O)cc2)C(C)(C)CCC1 | – | 31.6 µM (active) |
| CC(=O)CCCCn1c(=O)c2c(ncn2C)n(C)c1=O | 14.5 | – |
| CC(C)NCC(O)COc1cccc2[nH]ccc12 (stereo not drawn) | -5.57 | – |
| COc1ccc(Cc2nccc3cc(OC)c(OC)cc23)cc1OC | 10.3 | – |
| CN(C)CCC(c1ccccc1)c1ccccn1 (stereo not drawn) | -3.87 | – |
| CCCNC(=O)NS(=O)(=O)c1ccc(Cl)cc1 | -17.3 | – |
| CC1(C)CCC2=C(O1)c1ccccc1C(=O)C2=O | – | 22.4 µM (active) |
| O=c1c(-c2ccc(O)cc2)coc2cc(O)ccc12 | 60.4 | – |
